High-throughput results as filed in PubChem BioAssay.
Sampled rows, rich in hits. Any-hit rate of the full collection: about 3.4%.
NF-kB neuron act: compounds increasing NF-kB expression in human neuronal cells; 1.6% of 190,000 active; NF-kB reporter expression; hits give high values; fold change at 12.5 µM; in the data active = fold change above about 3.3
hgDAF12 agonist: hgDAF-12 agonism, primary luciferase screen; HEK293 GAL4-hgDAF12 UAS-luciferase reporter, agonist luminescence; normalized to butyrate control; activation, % at 6.8 µM; 1.8% of 370,000 active;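 active = activation above a cutoff set at the mean of all screened compounds plus 3 SD, cut at about 10% in these data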;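 also: 0% = DMSO wells and 100% = sodium butyrate wells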
ssDAF12 agonist: S. stercoralis DAF-12 activation, primary screen; HEK293 ssDAF-12/GRIP1 lit1-tk-luc reporter, luminescence; % of 3 µM dafachronic acid response; activation, % at 6.8 µM; 1% of 370,000 active;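 active = activation above the mean over all tested compounds plus 3 SD, cut at about 0.9% in these data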;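 also: 0% = DMSO-only wells and 100% = 3 µM delta7-dafachronic acid wells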
APP 5'UTR act: activates APP 5'UTR luciferase reporter; SH-SY5Y APP 5'UTR luciferase reporter, luminescence; zero percent = DMSO vehicle wells; activation, % at 2 µM; 1% of 190,000 active; AID 1276;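 active = activation above a set limit, based on mean plus 3 SD of controls, cut at about 140% in these data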
hcDAF12 agonist: activates DAF-12 receptor from parasite H. contortus; HEK293 hcDAF-12 lit1-tk-luc reporter, luminescence; 0% DMSO, 100% Δ7-dafachronic acid; activation, % at 6.8 µM; 1.4% of 370,000 active; AID 652067;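 active = activation above the mean of all tested compounds plus 3 SD, cut at about 5.5% in these data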;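 also: 100% = response to 3 µM Δ7-dafachronic acid high control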
hgDAF12 ag: confirmation of H. glycines DAF-12 agonists; shares compounds with hgDAF12 agonist; HEK293 GAL4-hgDAF12 luciferase reporter, agonist mode; percent of butyrate response; activation, % at 6.8 µM; 80% of 3,300 active; AID 743050;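 active = mean activation over triplicate wells above the hit cutoff derived from the earlier primary screen, cut at about 11% in these data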;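 also: 0% = DMSO low control and 100% = 2 mM sodium butyrate high control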
LXRb DAF12 ctr: LXR-beta agonism as DAF-12 counter-screen; 3,300 tested, under 10 active; HEK293 Gal4-LXR luciferase reporter, 24 h; activation, % at 6.8 µM; shares compounds with hgDAF12 agonist;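 active = mean activation of the triplicate above a set limit carried over from the primary screen, none filed active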
Target sequence (P55055 whole entry, looked up, the tested form may be a part): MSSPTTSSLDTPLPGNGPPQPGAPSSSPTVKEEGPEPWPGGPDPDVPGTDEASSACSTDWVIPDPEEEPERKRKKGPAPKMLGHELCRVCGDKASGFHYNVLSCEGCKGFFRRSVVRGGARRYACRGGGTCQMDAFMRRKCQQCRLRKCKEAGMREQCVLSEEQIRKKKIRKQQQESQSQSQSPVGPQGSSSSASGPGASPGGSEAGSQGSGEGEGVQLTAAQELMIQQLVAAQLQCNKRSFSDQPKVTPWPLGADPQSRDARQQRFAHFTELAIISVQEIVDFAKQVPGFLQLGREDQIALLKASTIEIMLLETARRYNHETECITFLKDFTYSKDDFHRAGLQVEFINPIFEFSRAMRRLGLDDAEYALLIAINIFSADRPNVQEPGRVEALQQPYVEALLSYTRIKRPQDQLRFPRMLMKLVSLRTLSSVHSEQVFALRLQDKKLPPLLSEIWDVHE
An asterisk follows results filed as active; . = no result shown.

SMILES	NF-kB neuron act	hgDAF12 agonist	ssDAF12 agonist	APP 5'UTR act	hcDAF12 agonist	hgDAF12 ag	LXRb DAF12 ctr
Cc1ccccc1C(=O)NC(CC(C)C)C(=O)OCc1cc(=O)n2cc(Br)ccc2n1 (configuration not stated)	3.5*	14*	-1	74	4	11*	0
S=C(NCc1ccco1)Nc1ccc(Br)cc1Cl	2.4	13*	-1	1	2	4	0
COc1ccc(C=Nn2c(-c3ccc(F)cc3)n[nH]c2=S)c(OC)c1OC	.	-2	-1	.	-2	.	.
COc1cc(/C=N/N2CCOCC2)ccc1OCc1ccccc1	1.8	18*	0	64	2	3	0
CC(C)CNS(=O)(=O)/C=C/c1ccccc1CNC(=O)OC(C)(C)C	.	-1	-1	.	-3	.	.
Cc1ccc(NC(=O)c2cc3c(s2)CCCC3)cc1	8.8*	19*	0	119	5	17*	1
C/C(=N\NC(=O)c1ccc(Cl)cc1)c1ccccn1	.	-1	-1	.	0	.	.
Cc1cccc(CCNC(=O)Cn2nc(-c3ccccc3)ccc2=O)c1	.	1	0	.	-3	.	.
C[N+]1=C(N)NC2=C3CCCCC3n3c(=O)n(-c4ccccc4)c(=O)n3C2C1 (configuration not stated)	.	-1	-1	.	-1	.	.
Cc1ccc(NC(=O)c2scc3c2CCCC3)cc1	9.5*	23*	1	195*	6.2*	15*	1
COC(=O)[C@]12C[C@H](CC(=O)NCCC(C)C)C(=O)N(Cc3cccc4ccccc34)C1=C[C@H](C(C)(C)C)O[C@@H]2C	.	3	-2	.	0	.	.
O=C(c1cc(-c2ccc(Cl)cc2)on1)N1CCCC1	.	14*	1.1*	.	4	16*	1
Cn1c(-c2ccccc2)c(/C=N/NC(=O)c2ccc(O)cc2)c2ccccc21	.	14*	0	.	1	22*	0
COc1ccc(CNC(=O)c2ccc(C(C)C)cc2)cc1	3.7*	18*	-1	132	4	15*	1
CCOc1ccccc1C(=O)Nc1ccc2nc(C)[nH]c(=O)c2c1	.	2	-1	.	-2	.	.
C[C@H]1CCC[C@@H](O)CC(=O)c2c(O)cc(O)cc2CC(=O)O1	.	-9	-1	.	-1	.	.
CCCNC(=O)c1noc2c1CCc1cc(OC)ccc1-2	6.1*	16*	-1	160*	2	13*	1
Fc1cccc(Cl)c1CN1CCN(c2nc3ccccc3s2)CC1	.	13*	1	.	6	11*	0
Cc1cc(OCC(=O)Nc2c(C(C)C)cccc2C(C)C)no1	.	20*	-1	.	-1	0	0
COc1ccc(C(=O)Nc2ccc3c(c2)OCCO3)cc1Br	.	15*	0	.	2	15*	1
O=S1(=O)C=CCN1Cc1cn(Cc2ccc(Cl)cc2)nn1	.	5	-1	.	0	.	.
CC(=O)Oc1ccccc1-c1nc(/C=C/c2ccccc2)no1	.	17*	0	.	6.3*	18*	1
COc1ccc(Cl)c(-c2cc(C(=O)Nc3ccccc3)[nH]n2)c1	.	18*	0	.	6.5*	19*	1
COc1ccc(CCNC(=O)c2cc(-c3ccncc3)nc3c(Cl)cccc23)cc1OC	0.66	1	-2	9	1	.	.
O=C(N/N=C/c1ccco1)c1cc(-c2ccc3ccccc3c2)n[nH]1	1.2	15*	0	.	3	0	0
SMILES	NF-kB neuron act	hgDAF12 agonist	ssDAF12 agonist	APP 5'UTR act	hcDAF12 agonist	hgDAF12 ag	LXRb DAF12 ctr
CCOC(=O)[C@]12CCCCC/C=C\1N(CCc1ccc(Cl)cc1)C(=O)[C@H]2CC(=O)N1CCSCC1	.	1	-2	.	-2	.	.
O=c1c(O)c(-c2ccc(O)cc2)oc2cc(O)cc(O)c12	.	15*	-1	.	2	5	0
Cc1cccc(-c2noc(-c3ccc4c(c3)OCO4)n2)c1	.	13*	0	186*	4	14*	1
COc1cccc(/C=N/NC(=S)Nc2cccc(C(=O)O)c2)c1O	1.8	17*	-1	-1	-1	4	0
Cc1cc(C(=O)Nc2cnc3ccccc3c2)ccc1[N+](=O)[O-]	2.2	15*	-1	204*	3	17*	1
Cc1ccc(-c2nc3ccc(Cl)cc3n2OC(C)C(=O)O)cc1 (configuration not stated)	1.7	23*	0	116	4	13*	1
COC(=O)C[C@@H]1CC[C@@H]2[C@@H](COc3ccc(NC(C)=O)cc3C(=O)N2C)O1	.	5	-1	.	1	.	.
COC(=O)[C@@H]1[C@H](O[Si](C)(C)C(C)(C)C)[C@H]2O[C@H]2C[C@H]1S(=O)(=O)c1ccccc1	.	-3	-2	.	-1	.	.
Cn1c(/C(C#N)=C(\O)c2ccc([N+](=O)[O-])cc2)nc2ccccc21	1.4	0	0	9	5	.	.
COC(=O)[C@]12C[C@H](CC(=O)NCc3ccc(OC)c(OC)c3)C(=O)N(Cc3cccc4ccccc34)C1=C[C@H](C(C)C)O[C@@H]2C1CC1	.	-3	-2	.	-3	.	.
Cc1ccc(NC(=O)c2ccn(C)n2)c(Br)c1	7*	15*	1	142*	3	16*	1
COc1ccc(-n2nc3cc(C)c(NC(C)=O)cc3n2)cc1	2.3	18*	0.9*	123	5	9	1
O=C(/C=C/c1ccc(F)cc1)c1ccc(N2CCOCC2)cc1	.	3	-2	.	0	.	.
NC(=O)C1=CN([C@@H]2O[C@H](COP(=O)(O)OP(=O)(O)OC[C@H]3O[C@@H](n4cnc5c(N)ncnc54)[C@H](O)[C@@H]3O)[C@@H](O)[C@H]2O)C=CC1	.	-1	-1	.	0	.	.
O=C(Nc1ccc2ccccc2n1)C1CCCCC1	.	15*	0	.	2	16*	1
COc1ccccc1OCCNC(=O)c1ccc2c(c1)OCCO2	.	17*	0	.	5	14*	1
O=C(c1ccc(-c2cccc(Cl)c2Cl)o1)N1CCOCC1	4.5*	17*	0	108	4	16*	1
O=c1[nH]c(CSc2nc3ccccc3s2)nc2ccccc12	.	7	-1	.	1	.	.
CCN(CC)c1ccc(C=C2C(=O)OC(c3ccccc3)OC2=O)cc1 (configuration not stated)	1.1	-1	-1	-6	-2	.	.
COc1cccc(/C=N/Nc2ccc(Cl)nn2)c1OC	.	2	-1	.	-1	.	.
COC(=O)[C@]12C[C@H](CC(=O)NCC34CC5CC(CC(C5)C3)C4)C(=O)N(Cc3ccco3)C1=C[C@H](C(C)C)O[C@@H]2C1CC1	.	-2	0	.	0	.	.
CC(C)(C)/C(O)=C/c1nc2ccccc2[nH]c1=O	1.5	-2	-1	13	1	.	.
CC(=O)Oc1cc(C)c(Cl)c2c(OC(C)=O)cc(C(C)=O)c(O)c12	.	-3	-1	.	-2	.	.
